Measurements as given in PubChem BioAssay (Tox21).
Records with an inconclusive call do not appear. Values without a mark were called inactive. Active and inactive are the calls of the source. Calls come from the whole dose curve; as a rule, active = well fitted cell-killing curve with a large enough effect in the repeat runs; inconclusive = weak or mixed curves; inactive = flat fitted curve, though single readings scatter.

Assay: qHTS RealTime-Glo MT Cell Viability Assay in HepG2 cells - 32 hour (AID 1224877); note: nearly all actives have a fitted effect of over 55% in size
Settings: RealTime-Glo luminescence; series mostly up to 76.8 µM; activity change, negative = cytotoxic: at the top concentration
Description: U.S. Tox21 Program National Center for Advancing Translational Sciences [NCATS] NIH Chemical Genomics Center [NCGC] U.S. Environmental Protection Agency [EPA] National Institutes of Environmental Health Sciences [NIEHS] National Toxicology Program [NTP] U.S. Food and Drug Administration [FDA] Tox21 Assay Overview: Measure of cell viability is critical in the cell-base assay. Analysis of cell viability is necessary for the characterization of cell responses to cytotoxic drugs and environmental stress. A RealTime-Glo MT Cell Viability Assay to monitor cell viability in real time of continues cell culture during 40 hours of compound treatment was used to screen Tox21 10K library compounds in HepG2 cells. The RealTime-Glo MT Cell Viability Assay is a nonlytic, homogeneous, bioluminescent method to measure cell viability in real time using a simple, plate-based method. The assay involves adding NanoLuc luciferase and a cell-permeant prosubstrate to cells in culture. Viable cells reduce the proprietary prosubstrate to generate a substrate for NanoLuc luciferase. This substrate diffuses from cells into the surrounding culture medium, where it is rapidly used by the NanoLuc Enzyme to produce a luminescent signal. The signal correlates with the number of viable cells, making the assay well suited for cytotoxicity studies.
Tox21 Assay Protocol Summary: The mixture of HepG2 cell suspension and reagents were dispensed at 600cells/6 ul/well in 1536-well tissue culture treated black solid bottom plates using a Multidrop dispenser. After the assay plates were incubated at a 37 C/5% CO2 incubator for 5 hours, 23 nL of compounds dissolved in DMSO, positive and negative controls was transferred to the assay plate by a pintool work station. The plates were incubated at 37 C for 40 hours. The luminescence intensity were measured at 0h, 8h, 16h, 24h, 32h and 40h time points using ViewLux plate reader during compound treatment.
% is set by controls: 0 for no effect and ±100 for the full control effect; potency is the fitted concentration of half-maximal effect.

SMILES	activity change, negative = cytotoxic	Potency
Cc1cc(C)c(N)cc1C	1.14%	–
CCOC(=O)c1ccc(O)c(O)c1	-2.12% [at 35.3 µM]	–
CC(C)COCC(CN(Cc1ccccc1)c1ccccc1)N1CCCC1 (stereo not given)	–	21.3 µM (active)
COc1ccccc1N1CCN(CCCCNC(=O)c2ccc(-c3ccc(C(C)=O)cc3)cc2)CC1	-18.2% [at 35.3 µM]	–
CCCC(C(=O)OCCN(CC)CC)(c1ccccc1)c1ccccc1	-13.4% [at 35.3 µM]	–
O=C1c2ccccc2C(=O)C1(O)O	-17.3%	–
Oc1cccc(O)c1O	-11.2%	–
O=Cc1c2ccccc2c(Cl)c2ccccc12	-0.82% [at 35.3 µM]	–
O=C1c2ccccc2C(=O)C1c1nc2ccccc2c(Br)c1O	-6.81%	–
CC1=C(CC=O)C(C)(C)CCC1	0.119%	–
CC(C)c1nc(CN(C)C(=O)N[C@H](C(=O)N[C@@H](Cc2ccccc2)C[C@H](O)[C@H](Cc2ccccc2)NC(=O)OCc2cncs2)C(C)C)cs1	-14.5% [at 35.3 µM]	–
Oc1cccc(Nc2ccccc2)c1	-2.25%	–
CCOC(=O)[C@H](CCc1ccccc1)N[C@@H](C)C(=O)N(CC(=O)O)C1Cc2ccccc2C1	-2.22% [at 35.3 µM]	–
CCCCCC[C@@H](O)C/C=C\CCCCCCCC(=O)O	3.23%	–
Cc1ccccc1S	0.394% [at 35.3 µM]	–
CCC=CC#N	0.499%	–
O=C(Cn1ccnc1[N+](=O)[O-])NCCO	2.45% [at 35.3 µM]	–
CCCCN(CCCC)C(C(N)=O)c1ccc(OC)cc1 (stereo not given)	0.712% [at 35.3 µM]	–
N#CCc1ccc(Cl)cc1Cl	-0.464%	–
CCC(=O)OC	2.87%	–

SMILES	activity change, negative = cytotoxic	Potency
COC(=O)CCS	-0.915%	–
COc1ccccc1Oc1c(NS(=O)(=O)c2ccc(C(C)(C)C)cc2)nc(-c2ncccn2)nc1OCCO	-3.44% [at 35.3 µM]	–
c1ccc(C[n+]2cccc3ccccc32)cc1	-4.1%	–
Cc1ccccc1N=C(N)Nc1ccccc1C	1.37%	–
Oc1ccc(Cl)c2cccnc12	-14.6% [at 35.3 µM]	–
CCCCCCCCCCCCCCN(CCO)CCO	–	19.5 µM (active)
C=C/C(C)=C/C/C=C(\C)CCC=C(C)C	-5.61%	–
CC(=O)N/N=C/c1ccc([N+](=O)[O-])o1	1.09% [at 35.3 µM]	–
CC(C)(C)CC(=O)OCC(=O)[C@@]1(O)CC[C@H]2[C@@H]3CCC4=CC(=O)C=C[C@]4(C)[C@H]3[C@@H](O)C[C@@]21C	-12.6% [at 35.3 µM]	–
CCC(C)COC(C)=O (stereo not given)	4.72%	–
OC(CCN1CCCC1)(c1ccccc1)C1CCCCC1 (stereo not given)	-0.422% [at 35.3 µM]	–
O=C(O)CCCCCCCCCCCBr	0.982%	–
COc1cc(Nc2c(C#N)cnc3cc(OCCCN4CCN(C)CC4)c(OC)cc23)c(Cl)cc1Cl	–	21.3 µM (active)
CCN(CC)CCNC(=O)COc1ccc(OC)cc1	2.37% [at 35.3 µM]	–
C=C(C)[C@@H]1CCC2=CCC[C@@H](C)[C@]2(C)C1	-0.418%	–
CCCCCCC(C)(C)C(=O)O	1.86%	–
CCOc1ccccc1O[C@H](c1ccccc1)[C@H]1CNCCO1	0.232% [at 35.3 µM]	–
NNC(=O)CP(=O)(c1ccccc1)c1ccccc1	-6.49% [at 35.3 µM]	–
Oc1c(I)cc(I)c2cccnc12	-7.54% [at 35.3 µM]	–
OC[C@H]1O[C@@H](n2cnc3c(=S)nc[nH]c32)[C@H](O)[C@@H]1O	1.04% [at 35.3 µM]	–
